Experimental data as given in PubChem BioAssay.
Values joined by “and” are separate entries in the source; they are usually repeats but may differ in a detail not shown here. Equal entries are not always repeated. Active and inactive are the calls of the source. Unless noted, how the calls were made is not given here.

Assays:
[1] = tested on: XIP peptide (Xip251-270) binding; experiment: XIP fragment 251-270 binding compounds – biochemical, small-molecule microarray, fluorescence 635/667 nm, 0.1 µg/mL protein, primary screen (AID 1182); details: fluorescent protein binding, 635 nm, higher = more signal, called active from +8 up or from −8 down
XIP peptide (Xip251-270) = experiment: compounds binding XIP fragment 251-270 – biochemical, small-molecule microarray, fluorescence 635/667 nm, 0.5 µg/mL protein, primary screen (AID 1183); details: fluorescence 635 nm, higher = more signal
[2] = blood-stage malaria parasite viability loss – strain 3D7, DAPI fluorescence, 100 nL, primary screen (AID 1184);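 further: parasites grown inside human red blood cells in medium with human serum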; details: P. falciparum 3D7 growth, 3 d, higher = more signal
[3] = target: Homeobox protein Hox-A13 (Mus musculus) (UniProt Q62424); experiment: disruptors of Hoxa13 oligonucleotide interaction – biochemical, fluorescence polarization, labeled oligonucleotide, primary screen (AID 1185); details: Hoxa13:DNA binding, 15 min, higher = more signal, called active from +8 up or from −8 down
[4] = blockers of DNA damage checkpoint Chk1 activation – imaging, HeLa, hydroxyurea, phospho-Chk1 antibody, percent positive cells, primary screen (AID 1186); details: hydroxyurea-induced phospho-Chk1 immunofluorescence imaging, higher = more signal
[5] = blockers of DNA damage checkpoint Chk1 activation – imaging, HeLa, hydroxyurea, phospho-Chk1 nuclear intensity, primary screen (AID 1187); details: hydroxyurea-induced phospho-Chk1 immunofluorescence imaging, higher = more signal

Sequence of Homeobox protein Hox-A13 (Mus musculus) (Q62424 whole entry, looked up): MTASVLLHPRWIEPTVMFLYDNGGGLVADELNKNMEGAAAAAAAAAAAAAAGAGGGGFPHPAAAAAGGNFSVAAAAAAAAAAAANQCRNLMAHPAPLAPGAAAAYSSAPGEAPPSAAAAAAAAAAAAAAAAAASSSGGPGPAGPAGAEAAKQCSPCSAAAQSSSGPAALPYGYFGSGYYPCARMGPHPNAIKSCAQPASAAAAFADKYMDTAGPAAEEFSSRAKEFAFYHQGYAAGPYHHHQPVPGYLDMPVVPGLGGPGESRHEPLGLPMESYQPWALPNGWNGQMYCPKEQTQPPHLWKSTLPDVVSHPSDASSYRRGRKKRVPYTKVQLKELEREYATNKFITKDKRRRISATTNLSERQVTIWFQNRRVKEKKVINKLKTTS

Q: Which results are given for `C=CCN(CCCCC)C(=O)C(c1cccs1)N(CCOCCO)C(=O)/C=C\C(=O)O` (configuration not stated)?
A: composite z-score [1]: -0.44 (inactive) and -0.841 (inactive); composite z-score (XIP peptide (Xip251-270)): -0.265 and -0.343; z-score [2]: -0.102 and -0.0618; z-score [3]: -0.478 (inactive) and -0.603 (inactive); z-score [4]: -0.0506 (inactive) and -0.514 (inactive); z-score [5]: 0.425 (inactive) and 0.965 (inactive)

Q: Which results are given for `C=CCN(CCCC)C(=O)C1N(c2c(Cl)cccc2CO)C(=O)C2C(C(=O)O)C3C=CC21O3` (configuration not stated)?
A: composite z-score [1]: -0.523 (inactive) and -0.356 (inactive); composite z-score (XIP peptide (Xip251-270)): 0.222 and 0.152; z-score [2]: -1.23 and -1.7; z-score [3]: -1.12 (inactive) and -1.43 (inactive); z-score [4]: 0.304 (inactive) and -0.273 (inactive); z-score [5]: 0.151 (inactive) and 0.131 (inactive)

Q: What does the source list for `C=CCN(C(=O)C(c1cccs1)N(C(=O)/C=C\C(=O)O)c1ccc(CCO)cc1)C(C)(C)C` (configuration not stated)?
A: composite z-score [1]: 0.356 (inactive) and 1.08 (inactive); composite z-score (XIP peptide (Xip251-270)): -0.998 and 0.187; z-score [2]: -0.21 and -0.719; z-score [3]: 0.0682 (inactive) and -0.369 (inactive); z-score [4]: 0.632 (inactive) and 1.03 (inactive); z-score [5]: 0.344 (inactive) and 0.743 (inactive)

Q: Which results are given for `COC(=O)C1=C(C)N(Cc2ccccc2)[C@]23O[C@](C(=O)OC)(C(=O)N2[C@@H]1c1ccccc1)[C@@H](C(=O)OC)[C@H]3C(=O)OC`?
A: composite z-score [1]: 1.4 (inactive) and -0.409 (inactive); composite z-score (XIP peptide (Xip251-270)): -0.0215 and 0.118; z-score [2]: -0.0831 and 0.255; z-score [3]: -4.02 (inactive) and -0.38 (inactive)

Q: Which composite z-score [1] does the source give for `CCOC(=O)[C@@H]1CC2O[C@]23C[C@@H]1C(=O)N1CCC[C@@H]1[C@H]3O[Si](C)(C)C(C)(C)C` (some centres not stated) here?
A: -0.86 (inactive) and -0.342 (inactive)

Q: And the composite z-score (XIP peptide (Xip251-270))?
A: -0.791 and 0.0241

Q: What about the z-score [2] of the same molecule?
A: -0.662 and 1.63

Q: What about the z-score [3] of the same molecule?
A: -4.09 (inactive) and -1.56 (inactive)

Q: And the z-score [4]?
A: 0.271 (inactive) and 0.387 (inactive)

Q: And the z-score [5]?
A: 0.288 (inactive) and 0.549 (inactive)

Q: Which results are given for `CO[C@H]1COC(=O)CC=C[C@@H](C)COC(=O)[C@H](CCSC)NC(=O)CC=C[C@@H]1C`?
A: composite z-score [1]: 0.218 (inactive) and 0.322 (inactive); composite z-score (XIP peptide (Xip251-270)): 0.421 and 0.562; z-score [2]: -1.51 and -0.356; z-score [3]: -0.947 (inactive) and -0.902 (inactive)

Q: Which composite z-score [1] does the source give for `C[N+](C)(C)CCCCNC(=O)[C@@H]1C[C@@H]2C(=O)N[C@@H](CCCC[N+](C)(C)C)C(=O)N2[C@@H]1c1cccc(OCCO)c1` here?
A: 0.785 (inactive) and 1.87 (inactive)

Q: And the composite z-score (XIP peptide (Xip251-270))?
A: 0.697 and 0.917

Q: What about the z-score [2] of the same molecule?
A: -0.0982 and -0.462

Q: And the z-score [3]?
A: -0.648 (inactive) and -1.01 (inactive)

Q: What about the z-score [4] of the same molecule?
A: -0.123 (inactive) and -0.528 (inactive)

Q: And the z-score [5]?
A: 0.0051 (inactive) and -0.229 (inactive)

Q: Which results are given for `C[C@@H]1CC[C@H]2C(=O)N3[C@@H](CC[C@@H](C)[C@@H]3c3ccc(-c4ccco4)cc3)C(=O)N2[C@H]1c1ccc(-c2ccco2)cc1`?
A: composite z-score [1]: 1.47 (inactive); composite z-score (XIP peptide (Xip251-270)): 0.827 and 0.789; z-score [2]: 0.376 and 0.75; z-score [3]: -1.46 (inactive) and 0.517 (inactive)

Q: With `C=CCN(C(=O)C(c1cccs1)N(CCOCCO)C(=O)/C=C\C(=O)O)C(C)(C)C` (configuration not stated) as the molecule, how does the composite z-score [1] read?
A: -0.344 (inactive) and 0.0156 (inactive)

Q: What about the composite z-score (XIP peptide (Xip251-270)) of the same molecule?
A: -0.281 and -0.228

Q: What about the z-score [2] of the same molecule?
A: 0.0905 and 0.921

Q: What about the z-score [3] of the same molecule?
A: 0.175 (inactive) and -0.386 (inactive)

Q: And the z-score [4]?
A: 0.0502 (inactive) and -0.289 (inactive)

Q: And the z-score [5]?
A: -0.124 (inactive) and 0.0803 (inactive)

Q: Which composite z-score [1] does the source give for `COC(=O)C1=C(C)N(Cc2ccccc2)C2=C(C(C)=O)[C@H](c3ccccc3)[C@@](O)(C(=O)OC)C(=O)N2[C@@H]1c1ccccc1` here?
A: 0.284 (inactive) and -0.864 (inactive)

Q: And the composite z-score (XIP peptide (Xip251-270))?
A: 0.727 and -1.64

Q: What about the z-score [2] of the same molecule?
A: 0.512 and -0.515

Q: What about the z-score [3] of the same molecule?
A: -4.62 (inactive) and 0.136 (inactive)

Q: With `COCn1c2ccccc2c2nnc(C(C)=O)nc21` as the molecule, how does the composite z-score [1] read?
A: -0.0478 (inactive) and 0.199 (inactive)

Q: And the composite z-score (XIP peptide (Xip251-270))?
A: -0.392 and -0.333

Q: And the z-score [2]?
A: -1.12 and -1.29

Q: What about the z-score [3] of the same molecule?
A: 0.732 (inactive) and 0.896 (inactive)

Q: Which results are given for `O=C(NN=C1C[C@@H](O)[C@@H](O)[C@@H]2[C@@H]3C(=O)N(Cc4ccc5c(c4)OCO5)C(=O)[C@@H]3CC[C@H]12)OCc1ccccc1`?
A: composite z-score [1]: 0.974 (inactive); composite z-score (XIP peptide (Xip251-270)): 0.222; z-score [2]: 0.228; z-score [3]: 0.0311 (inactive)

Q: Which composite z-score [1] does the source give for `C=CCN(C(=O)C1N(C(C)(C)CO)C(=O)C2C(C(=O)O)C3C=CC21O3)C(C)(C)C` (configuration not stated) here?
A: -0.651 (inactive) and 0.11 (inactive)

Q: And the composite z-score (XIP peptide (Xip251-270))?
A: -0.901 and -0.924

Q: What about the z-score [2] of the same molecule?
A: 0.214 and -0.208

Q: What about the z-score [3] of the same molecule?
A: -1.11 (inactive) and 0.241 (inactive)

Q: What about the z-score [4] of the same molecule?
A: -0.518 (inactive) and 1.17 (inactive)

Q: And the z-score [5]?
A: -0.112 (inactive) and 0.674 (inactive)

Q: With `CCOC(=O)c1ccc(NC(=O)O[C@H]2[C@H](OC(=O)Nc3ccccc3)[C@@H](OC(=O)Nc3ccccc3)[C@@H](OC)O[C@@H]2CO)cc1` as the molecule, how does the composite z-score [1] read?
A: 1.73 (inactive) and 0.466 (inactive)

Q: What about the composite z-score (XIP peptide (Xip251-270)) of the same molecule?
A: 0.928 and 0.91

Q: And the z-score [2]?
A: -1.89 and -2.47

Q: And the z-score [3]?
A: -3.34 (inactive) and -4.61 (inactive)

Q: What about the z-score [4] of the same molecule?
A: 0.416 (inactive) and -0.71 (inactive)

Q: What about the z-score [5] of the same molecule?
A: 0.161 (inactive) and -0.827 (inactive)
